BAZ2B inh: BAZ2B (human) inhibition; AlphaScreen BAZ2B-H3K14Ac peptide displacement; hit rate 4.4% among 360,000; Q9UIF8; Potency, µM (titrated, usually from 114 µM), for inactives: at the top dose activity change, negative = inhibition, hits mostly inhibitors; further: on the % scale 0 is the no-effect control and ±100 the full control effect; nearly all actives have a fitted effect of over 60% in size
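In this displacement format the biotinylated H3(5-23) peptide acetylated at Lys14 serves as ligand at 50 nM, with BAZ2B at 50 nM in PBS pH 7.4 containing 0.01% Tween-20. Donor and acceptor beads are 10 ug/mL final.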
HP1b chromo inh: blocks HP1-beta chromodomain binding to methylated histone tails | P83916 | AlphaScreen HP1-beta / biotin-H3K9me3 peptide binding | hit rate 0.56% among 390,000 | AID 540317 | Potency, µM (titrated, usually from 114 µM), without a hit: at the highest dose activity change, negative = inhibition, hits mostly inhibitors; further: nearly all actives have a fitted effect of over 70% in size
Target sequence (P83916 whole entry, looked up): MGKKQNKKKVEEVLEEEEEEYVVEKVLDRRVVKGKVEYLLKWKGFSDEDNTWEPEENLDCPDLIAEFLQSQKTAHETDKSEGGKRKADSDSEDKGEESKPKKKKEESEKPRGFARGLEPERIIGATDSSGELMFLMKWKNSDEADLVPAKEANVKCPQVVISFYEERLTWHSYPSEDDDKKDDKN
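AlphaScreen: HP1-beta (50 nM) preformed 30 min with biotin-H3(1-18)K9me3 peptide (50 nM) in PBS pH 7.4, 0.01% Tween-20. Compound added for 30 min at RT, then streptavidin donor/nickel chelate acceptor beads (10 ug/mL) for 30 min.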
JMJD2A Tudor: JMJD2A Tudor domain (human) inhibition | AlphaScreen JMJD2A-Tudor / H3K4me3 peptide binding | hit rate 4.4% among 390,000 | AID 504339 | Potency, µM (series often up to 114 µM), without a hit: at the highest dose activity change, negative = inhibition, most hits filed as inhibitors; further: on the % scale 0 is the no-effect control and ±100 the full control effect; nearly all actives have a fitted effect of over 50% in size
G9a inh: blocks human histone lysine methyltransferase G9a. G9a H3K9 monomethylation, AlphaScreen, 2 h. Potency, µM (series often up to 102 µM), without a hit: at the highest dose activity, negative = inhibition, actives largely listed as inhibitors. hit rate 8.8% among 350,000; further: on the % scale 0 is the no-effect control and ±100 the full control effect; nearly all actives have a fitted effect of over 75% in size
Target sequence (Q96KQ7 913-1193 limits assumed): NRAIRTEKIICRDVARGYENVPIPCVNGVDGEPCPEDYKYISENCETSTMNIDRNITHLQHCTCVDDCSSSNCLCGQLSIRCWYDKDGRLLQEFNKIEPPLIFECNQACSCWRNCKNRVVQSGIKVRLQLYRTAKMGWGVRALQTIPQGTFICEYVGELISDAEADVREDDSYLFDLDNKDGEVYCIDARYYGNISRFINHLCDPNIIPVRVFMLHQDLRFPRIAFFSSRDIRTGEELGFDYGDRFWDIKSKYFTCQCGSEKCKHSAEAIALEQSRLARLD
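AlphaScreen detection with an anti-monomethyl H3K9 antibody quantified product after a 2 h room-temperature reaction containing 500 nM biotinylated H3K9 peptide, 20 µM SAM and 20 nM enzyme, which had been preincubated 15 min with compound.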
Sfp inh: inhibitors of Bacillus subtilis Sfp phosphopantetheinyl transferase; Biochemical Sfp PPTase activity, qHTS; Potency, µM, for the others: largest response in the series, negative = inhibition, most hits filed as inhibitors; hit rate 3.5% among 310,000; AID 1490;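 further: the enzyme is Sfp with the accession as filed and its product quenches rhodamine fluorescence; 0% = enzyme reaction without inhibitor and -100% = no enzyme wells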
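Compounds were incubated with enzyme (final 15 nM) for 15 min at room temperature before substrate addition started the reaction. Fluorescence at 525 nm excitation, 598 nm emission was recorded immediately and after 30 minutes.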
Starred values were filed as active, the others as inactive; ? = inconclusive; . = no result given; ! = not confirmed by another sample; [ ] = another dose, or the depositor's remark. Most compounds without a hit are left out; they make up all but 12% or so of the library. The call rests on the fitted dose curve; in most records, active means well fitted curve in the direction sought with a large enough effect; inconclusive means small, poorly fitted or top-dose-only effect, or another doubt; inactive means no such curve, though single readings can be large; an effect the other way counts as inactive or inconclusive. Potency means the concentration at half of the fitted maximal effect.

SMILES | BAZ2B inh | HP1b chromo inh | JMJD2A Tudor | G9a inh | Sfp inh
C/C(CC(=O)Nc1ccc(C)c(Cl)c1)=N\NC(=O)Cc1cnc(N)s1 | -12% | 54% | -28% | 18% | 4%
CCOc1ccccc1CNC(=O)c1nc(-c2ccc(Cl)cc2)n2c1CCCCC2 | 10µM* | -15% | ? | 10µM* | .
Cc1ccc(C)c(S(=O)(=O)Nc2ccc(O)c(Sc3ncn[nH]3)c2)c1 | -7% | 11% | -18%[11.4 µM] | 45µM* | ?
CC(=O)Nc1ccc(S(=O)(=O)NC2(C(F)(F)F)C(=O)Nc3c2c(=O)[nH]c(=O)n3Cc2ccco2)cc1 (configuration not stated) | -21% | . | -1% | 56µM* | 10%
Cc1cccc(NC(=O)c2c(NC(=O)c3cccs3)sc3c2CCC(C)C3)c1 (configuration not stated) | 29% | 64% | 13% | 70%[59 µM] | .
COc1ccc(S(=O)(=O)Nc2cc3c(C(C)=O)c(C)oc3c3ccccc23)cc1 | ? | -8% | -21%[57.1 µM] | -2%[12.7 µM] | 45µM*
CN(C)CCNC(=O)/C(=C/c1ccc(-c2cccc([N+](=O)[O-])c2)o1)NC(=O)c1ccccc1 | -35% | -4% | -29% | -9%[59 µM] | -7%
Cc1ccc(CNC(=O)c2cc3c(-c4ccc(Cl)cc4)nn(C)c3s2)o1 | 0% | 31% | -12% | 50µM* | ?
O=C1/C(=C/c2ccccc2[N+](=O)[O-])COc2ccccc21 | ? | -20% | ? | ? | 1%
Cc1ccccc1Cn1c(O)c(N=NC(=S)Nc2ccccc2F)c2ccccc21 | ? | ? | ? | 13µM* | 12%
COc1ccc(/C=C/C(=O)OC(C)CN2CCCCC2)cc1 (configuration not stated) | -27% | 25% | -14% | 20µM* | 6%
CS(=O)(=O)N(CC(=O)NCc1ccccc1)Cc1ccc(Cl)cc1 | -4% | 5% | -6% | 13% | 22%
O=C(NCCCN1CCCC1=O)c1csc2ccccc12 | 5% | 41% | -3% | -2%[59 µM] | 20%
O=C(Nc1cccnc1Cl)c1cc2c(s1)-c1ccccc1OC2 | 9% | 36% | 8% | -5% | 14%
N#CC(=Nc1ccccc1)c1ccccc1 | . | 19% | 0% | . | .
CCCC(=O)Nc1ccc2nc(SCC(=O)Nc3nccs3)sc2c1 | ? | -10% | 79µM* | ? | -13%
O=c1[nH]c(CN2CCN(c3ccc([N+](=O)[O-])cc3)CC2)nc2ccsc12 | ? | 5% | ? | 8%[59 µM] | -10%
C=CCN=C1NN=C(c2cc(C)n(CC=C)c2C)CS1 | ? | 2% | ? | ? | -41%
O=C(Nc1nc(-c2ccco2)c(-c2ccco2)s1)c1c(F)cccc1Cl | 40µM* | ? | 50µM* | ? | .
CN(C)CCSc1nc(N)c2c3c(sc2n1)CN(C)CC3 | -7% | 10% | -14% | 45µM* | 12%
N=C(N)c1ccc(N)cc1 | -1% | 53% | -2% | 1µM*! | .
O=C(Cn1ncc2c1-c1ccccc1OC2)N1CCc2ccccc21 | -1% | 33% | -6% | 5% | 15%
CC1=NN(c2ccccc2)C(=O)/C1=C/N(C)C | ? | 31% | -11% | . | -3%
CC(C)N(Cc1nccn1C)C(=O)CC1C(=O)NCCN1Cc1ccc(F)cc1 (configuration not stated) | -37% | 40% | 1% | ? | -8%
CCN(C(=O)CSc1nnc(-c2cc(OC)c(OC)c(OC)c2)o1)c1ccccc1 | 56µM* | 16% | ? | -45%[59 µM] | .
SMILES | BAZ2B inh | HP1b chromo inh | JMJD2A Tudor | G9a inh | Sfp inh
Nc1nc(-c2ccc([N+](=O)[O-])cc2)cs1 | 1% | 16% | -14% | 50µM* | 9%
O=C(c1ccccc1)c1ccc(C(=O)N2CCN(c3ccc(O)cc3)CC2)cc1 | . | -32% | ? | . | .
COc1ccccc1NC(=O)C1=C(C)NC2=C(C(=O)CC(c3ccc(OC)c(OC)c3)C2)C1c1coc2ccccc2c1=O (configuration not stated) | -34% | 24% | 3% | 45µM* | 6%
CC[n+]1ccccc1/C=C/c1ccc(N(C)C)cc1 | ? | -1% | ? | 28µM* | -5%
Cc1ccc(Cl)cc1NC(=O)C1CC(=O)Nc2ncnn21 (configuration not stated) | -22% | 46% | -4%[11.4 µM] | 50µM* | 7%
Cc1ccc(N/C=C(\C2OC(=O)c3ccccc32)[N+](=O)[O-])c(C)c1 (configuration not stated) | -32% | ? | -21%[11.4 µM] | ? | -5%
O=C1NC2(CCCCC2)Cc2ccccc21 | . | 39% | -6% | -3%[59 µM] | 18%
CCc1sc(C(=O)NCCCN2CCCC2=O)cc1Br | . | 31% | -5% | . | .
O=C1CC(=O)N2CCSC2=N1 | . | 18%[57 µM] | -14% | . | .
O=C(Nc1ccc2nsnc2c1)N1CCCCCC1 | 0% | 63% | 0% | 24%[12.7 µM] | 1%
O=C(Cc1cccc2ccccc12)Nc1ccc(O)cc1C(=O)O | -10% | 0% | -27%[57.1 µM] | 71µM* | 1%
CSc1cccc(NC(=S)N2CCC(N(C)C(C)C)CC2)c1 | -15% | 4% | -19% | -8% | 24%
C=CCNc1nc(-c2ccc(O)c(C(N)=O)c2)cs1 | ? | -14% | 14µM* | ? | -13%
Cc1ccc(-c2nc3ccccc3[nH]2)cc1NC(=O)c1ccc2c(c1)OCO2 | -13% | 2% | -17% | ? | 22%
NCC12CC3CC(C1)CC(c1ccc(Br)cc1)(C3)C2 | 1% | 13% | -20% | 13% | -15%
O=C(CSc1ccc(Cl)cc1)NNC(=O)c1ccncc1 | -3% | 53% | -6% | -34% | .
CCOC(=O)C1CCN(S(=O)(=O)c2ccc(-c3ccccn3)s2)CC1 | 4% | 37% | 8% | 16% | 11%
CCN(CC)S(=O)(=O)c1ccc(N2CCOCC2)c(NC(=O)C(=O)c2c(-c3ccccc3)cc3ccccn23)c1 | -34% | -26% | -32% | 35µM* | 1%
CC(C)(C)c1ccc(S(=O)(=O)/N=C2\C=C(NS(=O)(=O)c3ccccc3)C(=O)c3ccccc32)cc1 | 28µM* | ? | 25µM* | 10µM* | -9%
Cc1ccc(S(=O)(=O)Cn2nnnc2C(C(C)C)N2CCSCC2)cc1 (configuration not stated) | 2% | 25% | -12% | 35µM* | 9%
